Measured values from PubChem BioAssay (Tox21).
Inconclusive results are not listed. Activity calls are given as the source filed them. Unless noted, calls come from the whole dose curve; as a rule, active = well fitted curve in the direction sought with a large enough effect in the repeat runs; inconclusive = weak or mixed curves; inactive = no such curve, though single readings can be large; an effect the other way counts as inactive or inconclusive.

What was measured:
[1] = qHTS assay to identify small molecule antagonists of the vitamin D receptor (VDR) signaling pathway - cell viability counter screen (AID 743225); note: nearly all actives have a fitted effect of over 50% in size
Procedure, shortened: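 VDR-UAS-bla HEK 293T cells were plated and incubated 4 h at 37C, then dosed with compound plus 3 nM (final) 1-alpha,25-dihydroxyvitamin D3 for 16 h. After the 2 h beta-lactamase read, viability in the same wells was read as CellTiter-Glo luminescence after 30 min at room temperature.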

[2] = qHTS assay to identify small molecule agonists of the NFkB signaling pathway - cell viability counter screen (AID 1159515; calls by dose curve; note: series mostly up to about 61 µM; nearly all actives have a fitted effect of over 55% in size)
Procedure, shortened: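 Cells are seeded (2,000 NFkB-bla ME-180 per well), rested overnight, and dosed with DMSO-dissolved compounds for 5 hr at 37 C. Viability is then read by CellTiter-Glo luminescence after 30 min at room temperature.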

[3] = qHTS assay to identify small molecule agonists of the endoplasmic reticulum stress response signaling pathway (AID 1159516; active = well fitted activation curve with a large enough effect in the signal ratio in the repeat runs, not every such curve was filed as active; the % refers to the signal ratio)
Procedure, shortened: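 Cells are seeded at 1,500 per well and incubated overnight. Compounds in DMSO are added for 5 hr at 37 C, then beta-lactamase FRET substrate for 2 hr at room temperature, and fluorescence at 460 and 530 nm is measured.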

[4] = qHTS assay to identify small molecule agonists of the endoplasmic reticulum stress response signaling pathway - cell viability counter screen (AID 1159517; calls by dose curve;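 note: HeLa cells carrying an ER stress response element beta-lactamase reporter; series mostly up to about 61 µM; nearly all actives have a fitted effect of over 50% in size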)
Procedure, shortened: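 In parallel with the ESRE reporter read, cytotoxicity was scored by CellTiter-Glo luminescence (30 min, room temperature) on HeLa ESRE-bla cells dosed for 5 hr.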

[5] = qHTS assay to identify small molecule antagonists of the retinoid-related orphan receptor gamma (ROR-gamma) signaling pathway - cell viability counter screen (AID 1159520); note: nearly all actives have a fitted effect of over 50% in size
Procedure, shortened: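 Tet-on ROR gamma CHO cells were given compounds for 2 hr, then doxycycline hyclate at 1 uM final, and incubated 16 hr at 37 C. Viability was measured as ATP content by CellTiter-Glo luminescence.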

[6] = molecular target: Nuclear receptor ROR-gamma (Homo sapiens) (UniProt P51449); assay: qHTS assay to identify small molecule antagonists of the retinoid-related orphan receptor gamma (ROR-gamma) signaling pathway (AID 1159521;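 note: CHO cells with doxycycline inducible ROR-gamma driving an RORE luciferase reporter; top concentration of the series differs between compounds; nearly all actives have a fitted effect of over 50% in size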)
Procedure, shortened: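 Tet-on ROR-gamma CHO cells with ROR response element-luciferase reporter; compounds added 2 hr before 1 uM doxycycline induction, then 16 hr at 37 C. Antagonism scored as decreased ONE-Glo luminescence.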

[7] = qHTS assay to identify small molecule agonists of the AP-1 signaling pathway - cell viability counter screen (AID 1159525; calls by dose curve; note: nearly all actives have a fitted effect of over 55% in size)
Procedure, shortened: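 Same-well cytotoxicity counter screen of the Tox21 10K library in ME-180 cells. The readout is ATP-dependent luminescence after 5 h compound treatment. Data are normalised to DMSO and tetra n-octyl ammonium bromide controls.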

[8] = qHTS assay to identify small molecule agonists of the AP-1 signaling pathway (AID 1159526; calls by dose curve)
[9] = molecular target: Retinoic acid receptor RXR-alpha (Homo sapiens) (UniProt P19793); assay: qHTS assay to identify small molecule agonists of the RXR signaling pathway (AID 1159527; calls by dose curve; note: nearly all actives have a fitted effect of over 35% in size)
Sequence of Retinoic acid receptor RXR-alpha (Homo sapiens) (P19793 whole entry, looked up): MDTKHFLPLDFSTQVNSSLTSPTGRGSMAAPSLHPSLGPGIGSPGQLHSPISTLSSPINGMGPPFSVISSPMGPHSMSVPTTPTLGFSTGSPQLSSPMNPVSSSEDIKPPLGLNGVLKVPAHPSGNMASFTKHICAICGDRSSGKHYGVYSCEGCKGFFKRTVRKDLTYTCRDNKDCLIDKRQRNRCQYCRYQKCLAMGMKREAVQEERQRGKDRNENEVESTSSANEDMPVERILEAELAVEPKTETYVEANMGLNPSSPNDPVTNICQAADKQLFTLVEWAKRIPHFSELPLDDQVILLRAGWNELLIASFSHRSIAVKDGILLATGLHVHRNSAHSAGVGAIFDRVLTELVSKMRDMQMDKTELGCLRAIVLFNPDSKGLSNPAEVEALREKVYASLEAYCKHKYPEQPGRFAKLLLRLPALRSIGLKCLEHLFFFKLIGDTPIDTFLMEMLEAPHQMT
Procedure, shortened: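 GeneBLAzer RXR-alpha-UAS-bla HEK 293T cells in 2% charcoal-stripped FBS medium were exposed to compounds for 16 hr at 37 C in agonist mode. Beta-lactamase reporter read as 460/530 nm FRET ratio after 2 hr substrate loading.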

[10] = qHTS assay to identify small molecule agonists of the RXR signaling pathway - cell viability counter screen (AID 1159529)
Procedure, shortened: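 RXR-alpha-UAS-bla HEK 293T cells in medium with 2% charcoal-stripped FBS were pre-incubated 5 hr, then compound-treated 16 hr at 37 C. Viability was read by CellTiter-Glo luminescence in the same wells as the beta-lactamase assay, with tetraoctyl ammonium bromide as positive control.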

[11] = qHTS assay to identify small molecule antagonists of the retinoid acid receptor (RAR) signaling pathway - cell viability counter screen (AID 1159551); note: nearly all actives have a fitted effect of over 35% in size
Procedure, shortened: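 Cells (C3RL4) are plated, incubated overnight, dosed with compound in DMSO, then given retinol at 1 uM final. After 6 h at 37 C, CellTiter-Glo is added and luminescence read following 30 min at room temperature.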

[12] = qHTS assay to identify small molecule antagonists of the retinoic acid receptor (RAR) signaling pathway (AID 1159552; note: nearly all actives have a fitted effect of over 50% in size)
Procedure, shortened: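 Retinol signaling pathway inhibitors screened in C3RL4 RARE-luciferase reporter cells seeded overnight at 37 C, then compounds added with 1 uM (final) retinol as pathway substrate. After 6 hr at 37 C, luciferase luminescence read after 30 min at room temperature.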

[13] = qHTS assay to identify small molecule agonists of the retinoic acid receptor (RAR) signaling pathway (AID 1159553)
Procedure, shortened: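 Seed C3RL4 reporter cells at 1,000 per well and incubate overnight at 37 C. Add compounds in DMSO, incubate 6 hr. Add luciferase reagent, wait 30 min at room temperature, read luminescence.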

[14] = molecular target: Luciferin 4-monooxygenase (Photinus pyralis) (UniProt P08659); assay: qHTS assay to identify small molecule inhibitors of firefly luciferase (AID 1224835); note: series mostly up to about 120 µM; nearly all actives have a fitted effect of over 25% in size
Sequence of Luciferin 4-monooxygenase (Photinus pyralis) (P08659 whole entry, looked up): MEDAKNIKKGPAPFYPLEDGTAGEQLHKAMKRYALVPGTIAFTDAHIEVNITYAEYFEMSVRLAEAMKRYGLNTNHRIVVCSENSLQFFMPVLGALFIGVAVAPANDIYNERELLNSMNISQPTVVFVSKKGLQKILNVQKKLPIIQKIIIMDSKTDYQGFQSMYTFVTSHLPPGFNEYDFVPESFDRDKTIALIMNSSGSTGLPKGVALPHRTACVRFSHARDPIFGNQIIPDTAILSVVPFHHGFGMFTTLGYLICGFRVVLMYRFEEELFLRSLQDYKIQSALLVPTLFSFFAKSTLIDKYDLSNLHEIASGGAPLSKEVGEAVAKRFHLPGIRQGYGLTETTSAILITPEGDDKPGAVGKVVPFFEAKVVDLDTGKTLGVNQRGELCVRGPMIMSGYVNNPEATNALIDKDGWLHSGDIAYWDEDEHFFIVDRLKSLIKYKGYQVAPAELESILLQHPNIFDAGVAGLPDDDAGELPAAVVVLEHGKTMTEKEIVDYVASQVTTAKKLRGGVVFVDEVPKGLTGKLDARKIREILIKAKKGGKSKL
Procedure, shortened: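 Biochemical qHTS: compounds run as interplate titrations against purified firefly enzyme, with D-luciferin and ATP each at its KM concentration. Light output recorded by CCD imaging.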

[15] = qHTS assay to identify small molecule agonists of the constitutive androstane receptor (CAR) signaling pathway - cell viability counter screen (AID 1224836); note: series mostly up to about 92 µM; nearly all actives have a fitted effect of over 45% in size
Procedure, shortened: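 HepG2 cells stably carrying hCAR and a CYP2B6-2.2kb reporter; 15-concentration compounds plus PK11195 (final 0.75 uM), 23 hr at 37 C/5% CO2. Viability read by CellTiter-Fluor fluorescence.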

[16] = qHTS assay to identify small molecule antagonists of the constitutive androstane receptor (CAR) signaling pathway - cell viability counter screen (AID 1224837); note: series mostly up to about 92 µM; nearly all actives have a fitted effect of over 45% in size
Procedure, shortened: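 Viability was measured with CellTiter-Fluor in a HepG2 line carrying stably transfected hCAR and a CYP2B6-2.2kb construct. Cells were exposed for 23 hr at 37 C to 15 compound concentrations with 50 nM CITCO as agonist.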

[17] = qHTS assay to identify small molecule antagonists of the estrogen related receptor signaling pathway with the pleiotropic PPARgamma coactivator (PGC) from Tox21 10K library - cell viability counter screen (AID 1224840; active = well fitted cell-killing curve with a large enough effect in the repeat runs, not every such curve was filed as active; note: nearly all actives have a fitted effect of over 40% in size)
Procedure, shortened: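 Multiplexed viability counter screen in the PGC/ERR cell line: cells treated with DMSO-dissolved compounds for 17.5 hours at 37 C, then viability measured as CellTiter-Fluor fluorescence.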

[18] = molecular target: Nuclear receptor subfamily 1 group I member 3 (Homo sapiens) (UniProt Q14994); assay: qHTS assay to identify small molecule antagonists of the constitutive androstane receptor (CAR) signaling pathway (AID 1224838);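 note: HepG2 cells stably expressing hCAR with CYP2B6 luciferase reporter stimulated by CITCO; nearly all actives have a fitted effect of over 40% in size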
Sequence of Nuclear receptor subfamily 1 group I member 3 (Homo sapiens) (Q14994 whole entry, looked up): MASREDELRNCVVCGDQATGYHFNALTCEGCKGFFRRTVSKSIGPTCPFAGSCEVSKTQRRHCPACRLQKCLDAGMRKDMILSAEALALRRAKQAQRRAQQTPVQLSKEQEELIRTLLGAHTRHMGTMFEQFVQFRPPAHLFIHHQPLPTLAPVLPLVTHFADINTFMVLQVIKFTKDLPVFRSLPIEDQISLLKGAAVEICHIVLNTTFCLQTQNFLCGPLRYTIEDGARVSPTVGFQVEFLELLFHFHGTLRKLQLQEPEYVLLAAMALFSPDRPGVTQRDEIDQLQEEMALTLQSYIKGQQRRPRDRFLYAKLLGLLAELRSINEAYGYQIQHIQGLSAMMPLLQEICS
Procedure, shortened: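 Antagonist mode used CITCO at a final 50 nM to activate CAR in human hepatoma HepG2 cells carrying stable hCAR and a 2.2 kb CYP2B6 promoter-luciferase construct. Compounds were tested at 15 concentrations over 24 h, with luminescence as the end point.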

[19] = molecular target: Nuclear receptor subfamily 1 group I member 3 (Homo sapiens) (UniProt Q14994); assay: qHTS assay to identify small molecule agonists of the constitutive androstane receptor (CAR) signaling pathway (AID 1224839); note: series mostly up to about 92 µM; nearly all actives have a fitted effect of over 15% in size
Procedure, shortened: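 HepG2 cells stably co-transfected with hCAR and a CYP2B6-2.2kb luciferase reporter; compounds at 15 concentrations with 0.75 uM PK11195 present. After 24 hr at 37 C, luciferase read by ONE-Glo luminescence.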

[20] = qHTS assay to identify small molecule antagonists of the estrogen related receptor (ERR) signaling pathway from Tox21 library - cell viability counter screen (AID 1224834); note: nearly all actives have a fitted effect of over 30% in size
Procedure, shortened: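 ERR cells, 2,000/well; 6 h settle at 37 C/5% CO2; pin-tool compound transfer in DMSO; 17.5 h at 37 C; CellTiter-Fluor, 30 min; fluorescence intensity.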

Measured: Potency

C=CC(=O)OCC[N+](C)(C)C
not listed: [18] | [19] | [20]
inactive: all other assays above

C[C@]12C=CC(=O)C=C1[C@@H](F)C[C@@H]1[C@@H]2[C@@H](O)C[C@@]2(C)[C@H]1CC[C@]2(O)C(=O)CO
not listed: [1] | [18] | [19] | [20]
inactive: all other assays above

C=C(C)C(=O)OCCOC1CC2CC1C1C=CCC21 (centres undefined)
not listed: [20]
inactive: all other assays above

CCOC(=O)COc1ccc2c(C)c(CCN(CC)CC)c(=O)oc2c1Cl
not listed: [13] | [19]
inactive: all other assays above

C/C=C(\C)C=O
not listed: [15] | [18] | [19]
inactive: all other assays above

O=C1CC2(CCCC2)CC(=O)N1CCNCC1COc2ccccc2O1 (centres undefined)
not listed: [15] | [18] | [19]
inactive: all other assays above

CC(C)(O)c1ccc(C(C)(C)O)cc1
not listed: [13]
inactive: all other assays above

Cc1cc(C)c(N)c(Cl)c1
not listed: [1] | [15] | [20]
inactive: all other assays above

C[C@H]1COc2c(C3(N)CC3)c(F)cc3c(=O)c(C(=O)O)cn1c23
not listed: [13]
inactive: all other assays above
